Source: PubChem BioAssay (National Center for Advancing Translational Sciences (NCATS))
JMJD2A Tudor: qHTS Assay for Inhibitors of JMJD2A-Tudor Domain. Lysine-specific demethylase 4A (Homo sapiens), O75164. AlphaScreen JMJD2A-Tudor / H3K4me3 peptide binding. Potency, µM (highest dose often 114 µM), for inactives: top-dose activity change, negative = inhibition, actives largely listed as inhibitors. 4.4% of 390,000 active; further: potency means the concentration at half of the fitted maximal effect; on the % scale 0 is the no-effect control and ±100 the full control effect; nearly all actives have a fitted effect of over 50% in size
BAZ2B inh: qHTS Assay for Inhibitors of BAZ2B | Potency, µM (series often up to 114 µM), without a hit: at the highest dose activity change, negative = inhibition, usual class: inhibitors | AlphaScreen BAZ2B-H3K14Ac peptide displacement | 4.4% of 360,000 active; further: potency means the concentration at half of the fitted maximal effect; on the % scale 0 is the no-effect control and ±100 the full control effect; nearly all actives have a fitted effect of over 60% in size
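Protein-peptide AlphaScreen: BAZ2B 50 nM, b-H3K14Ac 50 nM, 1x PBS pH 7.4 + 0.01% Tween-20. Preincubation 30 min RT; cpd 30 min RT (top 110 uM); beads 20 min RT, light-protected.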
HP1b binding inh: HTS for Inhibitors of HP1-beta Chromodomain Interactions with Methylated Histone Tails; AlphaScreen HP1-beta / biotin-H3K9me3 peptide binding; 0.56% of 390,000 active; Potency, µM (highest dose often 114 µM), inactives show at the highest dose activity change, negative = inhibition, actives largely listed as inhibitors; Chromobox protein homolog 1 (Homo sapiens), P83916; AID 540317, 2011; further: potency means the concentration at half of the fitted maximal effect; nearly all actives have a fitted effect of over 70% in size
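HP1-beta protein (50 nM final) preincubated 30 min at room temperature with biotinylated H3(1-18)K9me3 peptide (50 nM) in PBS pH 7.4, 0.01% Tween-20, then compound added for 30 min. AlphaScreen streptavidin donor/nickel chelate acceptor beads (10 ug/mL final), 30 min dark, luminescence read.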
PI5P4K alpha inh: qHTS for Inhibitors of phosphatidylinositol 5-phosphate 4-kinase (PI5P4K) | PI5P4Kalpha enzyme, ADP-Glo luminescence, 60 min; hits give low values | max response, % | 1.2% of 330,000 active | AID 652105, 2013; active means max response of -50% or lower; inconclusive means between -30% and -50%; inactive means -30% or higher; further: value at the top dose of about 77 µM; on the % scale 0 is the no-effect control and ±100 the full control effect
Target sequence (P48426 whole entry, looked up): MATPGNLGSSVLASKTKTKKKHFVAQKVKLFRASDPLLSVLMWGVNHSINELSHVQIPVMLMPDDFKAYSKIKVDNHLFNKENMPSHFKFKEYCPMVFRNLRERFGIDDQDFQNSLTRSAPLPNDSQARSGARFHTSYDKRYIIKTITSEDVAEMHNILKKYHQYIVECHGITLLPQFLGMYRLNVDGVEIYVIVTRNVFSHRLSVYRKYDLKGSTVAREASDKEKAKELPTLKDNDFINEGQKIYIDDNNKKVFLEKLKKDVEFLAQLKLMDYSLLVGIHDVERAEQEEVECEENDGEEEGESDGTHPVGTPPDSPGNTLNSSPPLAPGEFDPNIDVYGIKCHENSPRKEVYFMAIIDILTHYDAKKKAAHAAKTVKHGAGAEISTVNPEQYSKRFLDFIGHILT
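Reactions run in 0.038 M HEPES pH 7.4, 0.28 mM EGTA, 0.1% CHAPS and 5% DMSO, with PI5P4Kalpha, substrate, compound and 5 microM ATP final, one hour at room temperature. Readout is ADP-Glo luminescence.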
PLK1 PBD block: qHTS for Inhibitors of PLK1-PDB (polo-like kinase 1 - polo-box domain): Primary Screen; 2.8% of 360,000 active; Potency, µM, for the others: max response, negative = inhibition, hits mostly inhibitors; Plk1 PBD binding of FITC phosphopeptide, fluorescence polarization; further: potency means the concentration at half of the fitted maximal effect; series mostly up to about 57 µM; on the % scale 0 is the no-effect control and ±100 the full control effect; nearly all actives have a fitted effect of over 65% in size
G9a inh: qHTS Assay for Inhibitors of Histone Lysine Methyltransferase G9a; Histone-lysine N-methyltransferase EHMT2 (Homo sapiens), Q96KQ7; G9a H3K9 monomethylation, AlphaScreen, 2 h; Potency, µM (highest dose often 102 µM), without a hit: at the highest dose activity, negative = inhibition, actives largely listed as inhibitors; 8.8% of 350,000 active; further: potency means the concentration at half of the fitted maximal effect; on the % scale 0 is the no-effect control and ±100 the full control effect; nearly all actives have a fitted effect of over 75% in size
Target sequence (Q96KQ7 913-1193 limits assumed): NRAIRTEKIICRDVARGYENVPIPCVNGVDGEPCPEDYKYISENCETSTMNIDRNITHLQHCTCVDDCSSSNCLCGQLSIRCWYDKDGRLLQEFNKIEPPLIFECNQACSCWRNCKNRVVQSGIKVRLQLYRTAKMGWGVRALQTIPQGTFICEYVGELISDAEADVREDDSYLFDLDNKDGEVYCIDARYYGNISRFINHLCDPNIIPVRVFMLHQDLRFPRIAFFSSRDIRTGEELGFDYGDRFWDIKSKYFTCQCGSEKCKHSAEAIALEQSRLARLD
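Step 1: enzyme (final 20 nM) with compound, 15 min RT. Step 2: substrate peptide 500 nM and SAM 20 uM, 2 h RT. Step 3: anti-H3K9me1 antibody and AlphaScreen beads, 10 min, then plate read.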
Active calls of the source: *; ? = inconclusive; . = no result shown; ! = a repeat was not active; [ ] = remark or other dose. A selection: hits, their analogues and other compounds. The true share with any hit is near 12%. Unless noted, the call rests on the fitted dose curve; in most records, active means well fitted curve in the direction sought with a large enough effect; inconclusive means small, poorly fitted or top-dose-only effect, or another doubt; inactive means no such curve, though single readings can be large; an effect the other way counts as inactive or inconclusive.

SMILES	JMJD2A Tudor	BAZ2B inh	HP1b binding inh	PI5P4K alpha inh	PLK1 PBD block	G9a inh
COc1ccc(C(=O)NCc2nnc(SCC(=O)Nc3ccccc3)n2-c2ccc(F)cc2)cc1	-15%	-16%	20%	.	.	9%[59 µM]
COc1ccc(-c2nc3c4ccccc4n(CC(=O)N4CCN(c5ccccc5F)CC4)c(=O)n3n2)cc1	-7%	-3%	15%	.	.	5%[59 µM]
CC(=O)N1CCC(=NNc2ccnc3cc(Cl)ccc23)CC1	-14%	?	42%	-3	-7%	28µM*
N#CCSc1ccsc1C(=O)Nc1ccc(F)cc1	-8%	4%	?	.	-25%	7.9µM*
CC(=O)OCC1=C(C(=O)O)N2C(=O)[C@@H](NC(=O)CSc3ccncc3)[C@H]2SC1	18µM*	45µM*	?	-4	?	16µM*!
CC1C(=O)N(Cc2cn(CCC3OCCO3)nn2)CCS(=O)(=O)N1Cc1ccc(-c2ccc(F)cc2)cc1 (configuration not stated)	.	.	.	-26	5.3µM*	.
C=CCNCCCOc1ccc(Cl)cc1Br	10µM*	-34%	4%	10	-4%	?
CC(Oc1ccccc1Cl)C(=O)Nc1ccc(S(=O)(=O)Nc2nccs2)cc1 (configuration not stated)	?	-9%	-21%	3	-23%	56µM*
CCN(CC(=O)Nc1ccccc1OC)CC(=O)Nc1ccccc1C(F)(F)F	-3%	.	25%	5	-11%	4%
O=C1C2C3C=CC(C2C(=O)N1c1ccccc1O)C1C2C(=O)N(c4ccccc4O)C(=O)C2C31 (configuration not stated)	-21%	-11%	37%	0	-6%	-8%
O=[N+]([O-])c1ccc(NN=C2CC3CCC2C3)c([N+](=O)[O-])c1 (configuration not stated)	.	.	.	-2	3%	.
CCN1CCN(S(=O)(=O)c2ccc(Cl)c(C(=O)NCc3ccco3)c2)CC1	-10%	-11%	20%	1	-12%	-49%
O=C(Nc1c2c(nn1-c1ccc([N+](=O)[O-])cc1)CS(=O)(=O)C2)c1ccccc1F	-13%	-14%	58%	3	-5%	20%[59 µM]
COc1cccc(NC(=O)CSc2nccn2-c2cccc(OC)c2)c1	?	?	-25%	-3	-3%	40µM*
Cc1c(C(=O)N(C)C)sc2c1c(=O)n(-c1ccc(Cl)cc1)c(=O)n2CC(=O)C(C)(C)C	-22%	-1%	16%	.	.	8%[59 µM]
O=S(=O)(c1ccc(Br)cc1)N1CCN(S(=O)(=O)c2ccc3c(c2)OCCO3)CC1	-9%	.	.	.	.	.
Cn1c(SCC(=O)NCCc2ccccc2)nnc1-c1ccncc1	-22%[57.1 µM]	.	52%	-3	-21%	?
COc1cccc(NC(=O)Nc2cc(C(=O)NC(C)C)ccc2N2CC3CC(C2)c2cccc(=O)n2C3)c1 (configuration not stated)	?	-16%	10%	-14	3.8µM*	23%[59 µM]
CCOc1cccc(C2C(C(=O)c3ccc(C)o3)=C(O)C(=O)N2c2nccs2)c1 (configuration not stated)	?	?	21%	7	-22%	6.3µM*
CCOC(=O)c1c(NC(=O)Cc2ccccc2)sc2c1CC(C)(C)NC2(C)C	-28%	-11%	19%	10	1%	?
Fc1ccc(Nc2nc(N/N=C/c3ccco3)nc(N3CCCCC3)n2)cc1	?	?	-9%	-12	-4%	40µM*
CCN1CCN(c2oc(-c3ccccc3)nc2S(=O)(=O)c2ccc(C)cc2)CC1	?	50µM*	-20%	3	-6%	40µM*
Nc1c(C(=O)Nc2ccc(F)cc2)sc2nc(-c3ccco3)ccc12	-16%	10%	64%	-26	-17%	40µM*
CC(C)c1ccccc1NC(=O)CCc1nc2ccccc2s1	-20%	-13%	17%	?	?	20µM*
CCOc1ccccc1NC(=O)Cn1nnc2sc3c(c2c1=O)CCC(C(C)(C)C)C3 (configuration not stated)	-16%	9%	59%	.	.	9%[59 µM]
SMILES	JMJD2A Tudor	BAZ2B inh	HP1b binding inh	PI5P4K alpha inh	PLK1 PBD block	G9a inh
COc1ccc(N(C(=O)c2cccc(C)c2)S(=O)(=O)c2ccc3c(c2)n(C)c(=O)n3C)cc1	-24%	?	-1%	.	.	?
CCCc1cc(C(=O)OC)c(NC(=O)CCCC(=O)O)s1	1%	-10%	19%	5	-10%	-8%
O=Cc1ccc(-c2cccc([N+](=O)[O-])c2)o1	-3%	-7%	10%	14	-2%	.
CN(C)c1ccc(C(=O)Nc2nc3c(s2)CCCC3)cc1	79µM*	?	?	-22	0%	35µM*
Cc1cc(/C=C(\C#N)c2nc3ccccc3[nH]2)c(C)n1C	-18%	-28%	-9%	1	-9%	-13%
CCOC(=O)c1c(-c2ccc(OC)cc2)csc1NC(=O)C1CCCO1 (configuration not stated)	-6%	4%	-11%	4	9.5µM*	13µM*
O=C(CCN1C(=O)S/C(=C/c2ccc(F)cc2)C1=O)Nc1ccc(O)c(C(=O)O)c1	-25%	-20%	12%[57 µM]	?	-18%	45µM*
COc1ccccc1NC(=O)c1c(NC(=O)COc2ccccc2)sc2c1CCCCC2	-4%	7%	72%	.	.	12%[59 µM]
CC(=O)C1=C(O)C(=O)N(c2nccs2)C1c1ccc(F)cc1 (configuration not stated)	-20%	1%	30%	-1	-10%	-9%
COc1cccc(C(=O)CC(=O)C(=O)Nc2cc(OC)c(OC)c(OC)c2)c1	.	?	.	.	.	-10%
CCOC(=O)N1CCN(CC(O)COCC2=CCC3CC2C3(C)C)CC1 (configuration not stated)	3.5µM*	50µM*	?	1	-9%	.
CCN(C(=O)CCS(=O)(=O)c1cccc2nonc12)c1ccc(F)cc1	1%	2%	31%	12	4%	-6%
CCCn1c(/C=C/c2ccco2)nc2ccccc21	-24%	9%	15%	-52*	-15%	8.9µM*
Clc1ccc(OCCn2cnc3ccccc32)cc1	?	3%	4%	?	3µM*	-12%[59 µM]
Cc1cc(NC(=O)c2ccccc2F)ncc1NC(=O)c1cccs1	?	-26%	-1%	?	8.4µM*	?
COc1ccc2cc(C(C)CO)ccc2c1 (configuration not stated)	.	.	.	.	.	-10%[2.33 µM]
CC(C(=O)NC1C=CS(=O)(=O)C1)N1C(=O)/C(=C/c2cccc(Cl)c2)SC1=S (configuration not stated)	?	?	-22%	-3	?	25µM*
COc1cccc(/C=C/c2ccc3cccc(O)c3n2)c1OC	-15%	0%	30%	40	-8%	15%
COc1ccc(N2C(=O)[C@@H]3[C@H](C2=O)[C@H]2c4ccccc4C=CN2[C@@H]3C(=O)Nc2ccccc2)cc1	?	-31%	5%	-10	32%	8.9µM*
Cc1ccc(CSc2nc(=O)c3c(C)cc(C)nc3n2C2CC2)cc1	-17%	18%	38%[57 µM]	.	.	4%[59 µM]
